# Shown are actives, neighbours in structure and some others; about 4.7% of the full set was active somewhere.
# SKKanGAS inh: SKKanGAS growth inhibition | S. pyogenes SKKanGAS, kanamycin growth, BacTiter-Glo, 6 h | inhibition, % at 7.5 µM | hit rate 1.3% among 300,000 | AID 1662;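 active means mean replicate score, as percent of positive control median, at least 50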;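 further: strain carries kanamycin resistance gene driven by streptokinase promoter and grows in 40 µg/ml kanamycin; loss of luminescence reflects streptokinase promoter inhibition or plain growth inhibition; 0% = median of DMSO wells and 100% = positive control at its reference dose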
# tim23-1 inh: tim23-1 yeast growth inhibition. S. cerevisiae tim23-1 growth, BacTiter-Glo luminescence, 24 h. hit rate 1.3% among 330,000. inhibition, % at 20 µM;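 active means growth inhibition of the mutant yeast at or above 50%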;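 further: temperature-sensitive mutant grown at 25 °C; plate controls were DMSO-treated mutant yeast for no effect and medium wells lacking yeast for full effect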
# PfHsp90 yeast 2: growth inhibition of yeast expressing Plasmodium Hsp90 | S. cerevisiae expressing PfHsp90, BacTiter-Glo ATP, 48 h; yeast lacking PDR1 and PDR3 efflux regulators | inhibition, % at 9.4 µM | hit rate 0.32% among 310,000 | AID 504621;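 active means every replicate shows inhibition above about 80%, whatever the replicate mean, limit read from the data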;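 further: 0% = DMSO neutral controls and 100% = 20 µM radicicol positive controls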
# tim10-1 inh: growth inhibitors of tim10-1 mutant yeast | S. cerevisiae tim10-1 ts strain growth, BacTiter-Glo, 24 h | inhibition, % at 20 µM | hit rate 2.2% among 330,000;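 active means inhibition of at least 40%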;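 further: mutant grown at 25 °C; 0% = DMSO wells with yeast and 100% = wells holding no yeast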
# TIM10 inh: growth inhibitors of TIM10 yeast strain | inhibition, % at 10 µM | S. cerevisiae TIM10 strain growth, BacTiter-Glo luminescence, 24 h | hit rate 1.4% among 330,000;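 active means inhibition of 40% or more at the single tested concentration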;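 further: wild-type TIM10 isogenic control strain grown at permissive 25 °C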
# ATG4B inh: blocks human ATG4B protease cleavage of LC3 substrate; Q9Y4P1; ATG4B cleavage of LC3-PLA2, NBD-HPC fluorescence, 1 h; inhibition, % at 8.33 µM; hit rate 0.51% among 340,000; AID 504462; in the data active means inhibition above about 40%
# Target sequence (Q9Y4P1 whole entry, looked up): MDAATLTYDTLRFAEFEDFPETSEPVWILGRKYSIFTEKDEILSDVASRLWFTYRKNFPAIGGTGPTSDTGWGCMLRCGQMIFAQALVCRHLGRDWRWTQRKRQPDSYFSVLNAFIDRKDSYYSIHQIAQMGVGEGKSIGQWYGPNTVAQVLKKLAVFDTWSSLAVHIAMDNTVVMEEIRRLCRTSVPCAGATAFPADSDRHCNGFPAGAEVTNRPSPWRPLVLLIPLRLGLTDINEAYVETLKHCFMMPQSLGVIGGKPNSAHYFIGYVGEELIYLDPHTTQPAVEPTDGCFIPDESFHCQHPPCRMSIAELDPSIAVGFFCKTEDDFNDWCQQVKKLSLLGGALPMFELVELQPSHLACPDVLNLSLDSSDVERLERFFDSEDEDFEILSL
# tim10-1 conf: confirmation of tim10-1 mutant yeast growth inhibitors; hit rate 56% among 7,400; shares compounds with tim10-1 inh; AID 463213; S. cerevisiae tim10-1 ts strain growth, BacTiter-Glo, 24 h; inhibition, % at 20 µM;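 active means inhibition of yeast growth at or above a set limit in either of two repeat tests at 20 µM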;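 further: tim10-1 mutant grown at permissive 25 °C to find synthetic lethal compounds; 0% = DMSO yeast wells and 100% = medium wells without yeast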
# tim10 confirm: TIM10 yeast growth inhibition, confirmed; S. cerevisiae tim10 strain growth, BacTiter-Glo luminescence, 24 h; AID 463215; shares compounds with TIM10 inh; hit rate 63% among 4,600; inhibition, % at 10 µM;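 active means inhibition of yeast growth at or above a set limit in either of two replicates at 10 µM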;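 further: this counterscreen used the strain with wild-type TIM10; 0% = yeast with DMSO and 100% = medium wells lacking yeast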
# tim23-1 conf: tim23-1 yeast growth inhibition, confirmed. shares compounds with tim23-1 inh. S. cerevisiae tim23-1 growth, BacTiter-Glo luminescence, 24 h. inhibition, % at 20 µM. hit rate 83% among 4,400;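 active means inhibition above about 39% in either of two replicate wells at 20 µM, limit read from the data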;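 further: temperature-sensitive tim23-1 mutant grown at 25 °C; 0% = DMSO wells with yeast and 100% = medium wells without yeast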
# * = called active by the depositor; . = not tested or not shown.
SMILES,SKKanGAS inh,tim23-1 inh,PfHsp90 yeast 2,tim10-1 inh,TIM10 inh,ATG4B inh,tim10-1 conf,tim23-1 conf,others
CN1CCN(S(=O)(=O)c2cnccc2N2CCN(c3cccc(Cl)c3)CC2)CC1,-5.8,25.1,46.6,24.3,29.1,-8.0,.,.,
O=C(/C=C/c1cccc(Cl)c1)c1ccc([N+](=O)[O-])o1,62.6*,95.0*,107.8*,93.9*,96.5*,5.1,96.1*,98.8*,tim10 confirm=98.7*
CC(=O)n1c2c(c3ccccc31)OC(N)=C(C#N)C2c1ccc(C(C)C)cc1 (stereo not given),12.3,55.3*,13.0,42.0*,35.4,34.8,36.6*,52.2*,
COc1ccccc1Cn1c(=O)c2ccccc2n2c(SCc3csc(C)n3)nnc12,7.7,25.5,.,26.9,17.0,-8.3,.,.,
CCOc1cccc(-c2cc(C(=O)Nc3ccon3)c3ccccc3n2)c1,4.3,-7.4,-6.1,-4.5,-16.4,-9.7,.,.,
COc1ccc(N2CCN(C(=S)Nc3ccc(F)cc3)CC2)cc1,-2.9,-3.2,-3.0,-5.5,-10.2,1.1,.,.,
COc1cccc(C(=O)O/N=C(\N)Cc2ccc(Cl)cc2)c1,4.9,58.1*,-15.4,52.8*,85.1*,0.5,29.9,42.6*,tim10 confirm=-1.8
S=c1[nH]nc(C2CCCCC2)n1/N=C/c1ccccc1Cl,18.1,64.0*,-37.8,57.7*,27.4,24.3,28.7*,60.8*,
CN=c1c([N+](=O)[O-])nn(-c2ccc3c(c2)OCCO3)n1O,9.7,19.3,-12.2,-3.8,15.1,6.3,.,.,
COc1ccc(NC(=O)CSc2nccc(C)n2)cc1,-9.8,6.9,3.2,-1.0,-16.5,-5.1,.,.,
Cc1ccc(C(=O)Nc2scc(-c3ccccc3)c2C(=O)O)cc1,34.2,86.5*,35.2,85.3*,81.7*,22.0,82.8*,87.0*,tim10 confirm=91.4*
CC1=NN(c2ccccc2)C(=O)/C1=C\c1cn(CCC#N)nc1-c1ccc(Cl)cc1,1.1,53.7*,7.1,43.1*,54.1*,-4.7,31.4,51.4*,tim10 confirm=38.0*
O=C1c2ccccc2-c2n[nH]c3cccc1c23,.,67.5*,-26.0,59.1*,33.1,-10.4,25.1,66.8*,
Cc1ccc(CCNC(=O)CCn2ccc3cc(S(=O)(=O)N4CCCC4)ccc32)cc1,-7.6,0.2,1.8,-3.5,-2.8,-7.7,.,.,
Cc1ccc(-c2nc3cccnc3s2)cc1NS(=O)(=O)c1cccs1,26.5,57.7*,-38.1,42.5*,6.5,-5.5,32.3*,53.0*,
Cc1ccc(OCc2cc(C(=O)NCc3cnn(-c4cccc(F)c4)c3)no2)cn1,-3.8,62.1*,-14.8,43.7*,21.6,12.9,-7.8,59.7*,
O=C(NC1Cc2ccccc2C1)c1cc(COc2ccc(F)cc2Cl)on1,-4.4,6.1,-4.2,17.2,0.8,22.3,.,.,
COc1ccc(S(=O)(=O)NC2CC(C)(C)NC(C)(C)C2)c(C)c1C,0.0,7.2,.,10.3,-0.4,.,.,.,
O=C(CCl)N1c2ccccc2CCc2ccccc21,-0.6,33.5,-3.7,8.2,26.4,.,.,.,
COc1cc(/C=C2\SC(c3ccc(C)cc3)=NC2=O)cc(OC)c1O,17.5,53.1*,-16.7,54.5*,44.2*,-22.8,37.5*,48.7*,tim10 confirm=39.9*
COc1ccc(NS(=O)(=O)c2ccc(C)c(NC(=O)NC3CCCCC3)c2)cc1,11.3,11.1,-25.5,-2.8,-0.9,4.9,.,.,
CC(=O)/C(=N\Nc1ccccc1)Sc1cccc2cccnc12,0.1,26.6,6.7,15.2,13.2,-6.2,.,.,
O=C(Nc1cccc(Cl)c1)c1ccc2c(=O)n3c(nc2c1)CCCCC3,4.6,54.4*,3.0,44.5*,73.5*,-7.5,30.4,80.0*,tim10 confirm=-14.9
Oc1ccc(-c2nnc(-c3ccc(O)cc3)nn2)cc1,13.0,-2.2,.,17.5,2.4,-1.3,.,.,
COc1ccc(C(C(=O)NC(C)(C)C)N(Cc2ccc(C)cc2)C(=O)CCC(=O)Nc2cc(C)on2)cc1 (stereo not given),-3.7,3.1,-14.4,8.7,14.3,0.5,.,.,
SMILES,SKKanGAS inh,tim23-1 inh,PfHsp90 yeast 2,tim10-1 inh,TIM10 inh,ATG4B inh,tim10-1 conf,tim23-1 conf,others
CC(C)n1ncc2c(C(=O)Nc3cccc(S(=O)(=O)N(C)C)c3)cc(C3CC3)nc21,.,26.5,.,16.5,13.8,-14.4,.,.,
CC1=CC(C)(C)N2C(=O)C(=O)c3cc(OC(=O)c4ccco4)cc1c32,-9.2,68.5*,15.0,51.2*,34.5,15.8,36.2*,1.2,
CC(=O)c1cccc(CN2CCN(CCc3ccccc3)C(CCO)C2)c1 (stereo not given),2.4,6.5,-11.8,12.4,-14.3,-3.3,.,.,
O=C1C2CCCCN2C(=O)N1CCCCN1CCN(c2ccc([N+](=O)[O-])cc2)CC1 (stereo not given),-9.3,-15.1,6.8,3.8,-16.0,-2.6,.,.,
COc1ccc(-c2sc3cc(OC)c(OC)cc3c2C#CC2(O)CCCCC2)cc1,.,33.9,-8.7,24.5,6.6,-28.4,.,.,
O=C1CCCCC1C(Nc1ccc(Br)cc1)c1ccccc1 (stereo not given),29.0,53.3*,-12.8,40.7*,29.4,15.2,31.8*,47.5*,
CCC(C)(C)C1CCc2[nH]nc(C(=O)NC3CCCC3)c2C1 (stereo not given),.,59.2*,5.4,41.7*,38.9,6.5,34.6*,57.0*,
Cc1ccccc1C(=O)Oc1ccc(Cl)cc1C(=S)N1CCOCC1,-0.2,36.9,0.8,38.0,3.6,5.6,.,.,
Cc1cccc(NC(=O)/C(C#N)=C/c2ccc(F)cc2)n1,1.5,47.5,11.5,31.7,26.5,-5.0,.,.,
Cn1c(SCC(=O)NC2CCCCC2)nnc1-c1cccnc1,-16.4,11.1,-0.1,4.8,-14.4,-6.4,.,.,
NC(=O)SCC(=O)Nc1ccc(Cl)c(Cl)c1,.,79.8*,-0.6,70.9*,-26.8,-11.2,31.0*,76.3*,
CC1CCc2sc3nc(NCc4ccco4)n4ncnc4c3c2C1 (stereo not given),22.6,51.2*,-2.2,40.8*,18.4,8.9,35.2*,55.8*,
O=C1NC(=S)SC1=Cc1ccccc1Cl,.,.,-8.0,.,.,3.5,.,.,
Cc1ccc(C(=O)ONc2ccc(N=O)cc2)cc1,-4.1,71.4*,.,58.0*,39.0,0.3,49.1*,63.2*,
O=C(Sc1cccc2cccnc12)c1ccc(F)cc1,.,79.9*,.,76.1*,55.5*,.,66.6*,70.8*,tim10 confirm=58.5*
Cc1cccc(Nc2nc(N)nc(CN3CCN(C)CC3)n2)c1,-1.2,14.4,.,5.9,-7.3,-11.1,.,.,
